PubChem BioAssay (NCATS)
Records with an inconclusive call do not appear. Activity calls are given as the source filed them. Unless noted, calls follow the shape of the dose curve; as a rule, active = well fitted curve in either direction with a large enough effect (not every such curve was filed as active); inconclusive = small, poorly fitted or top-dose-only effect, or another doubt; inactive = flat fitted curve, though single readings scatter.

Key:
[1] = target: Lysosomal acid glucosylceramidase (Homo sapiens) (UniProt P04062); experiment: Glucocerebrosidase-p2 (AID 348; in the data active = potency below about 10 µM; also: potency is read from the fitted curve at half-maximal effect); details: purified GBA, blue fluorogenic substrate, 40 min
Sequence of Lysosomal acid glucosylceramidase (Homo sapiens) (P04062 whole entry, looked up): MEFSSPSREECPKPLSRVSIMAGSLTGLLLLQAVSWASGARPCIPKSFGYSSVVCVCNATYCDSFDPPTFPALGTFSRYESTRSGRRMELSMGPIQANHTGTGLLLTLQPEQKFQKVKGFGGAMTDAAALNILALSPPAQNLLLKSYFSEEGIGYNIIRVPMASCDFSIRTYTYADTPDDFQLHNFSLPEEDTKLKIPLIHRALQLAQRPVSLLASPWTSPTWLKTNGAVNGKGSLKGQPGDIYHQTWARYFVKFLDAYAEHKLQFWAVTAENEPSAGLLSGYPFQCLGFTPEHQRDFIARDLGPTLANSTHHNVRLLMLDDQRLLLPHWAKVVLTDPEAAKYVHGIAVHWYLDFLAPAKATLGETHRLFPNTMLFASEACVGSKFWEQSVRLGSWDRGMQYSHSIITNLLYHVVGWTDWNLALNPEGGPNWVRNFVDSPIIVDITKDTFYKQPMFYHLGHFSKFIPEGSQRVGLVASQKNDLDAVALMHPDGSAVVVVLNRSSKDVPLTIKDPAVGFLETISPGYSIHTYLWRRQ
Method in brief: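 Compounds titrated from 0.6 nM upwards against 0.2 nM enzyme in pH 5.9 citric acid/KH2PO4, taurocholate, tween-20; blue fluorogenic substrate 80 uM, 40 min room temperature, stopped and read Ex 365/Em 440 for AC50.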

[2] = AP1 Signaling Pathway (AID 357); details: ME-180 AP-1-bla reporter, EGF-induced, beta-lactamase ratio, 5 h; at 7.69 µM (top of the series) unless noted; also: % is scaled to controls: 0 for no effect and ±100 for the full control effect
Method in brief: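 ME-180 cells with beta-lactamase reporter under AP-1 response element, stimulated with EC50 EGF; compounds tested in titration series, 5 h at 37 °C. CCF4 substrate added 2.5 h at room temperature; 460/530 nm emission ratio gave %activity and AC50.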

[3] = Stat Signaling Pathway (AID 446); details: ME-180 SIE beta-lactamase reporter, IL-6 stimulated, 5 h; at 7.69 µM (top of the series) unless noted;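 also: ME-180 cervical cancer cells given 40 pM IL-6 alongside compound; SIE-controlled beta-lactamase reporter measured as 460/530 nm FRET emission ratio; % is scaled to controls: 0 for no effect and ±100 for the full control effect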
Method in brief: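 ME-180 SIE-bla cells; overnight plating; cpd + IL-6 40 pM, 5 h, 37 C; LiveBLAzer 2.5 h RT; 460/530 nm emission ratio. Normalized to 300 pM IL-6 and 125 nM JAK inhibitor controls.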

[4] = target: Glucocorticoid receptor (Homo sapiens) (UniProt P04150); experiment: GR-EFC Redistribution (AID 451; calls by dose curve; also: potency is read from the fitted curve at half-maximal effect); details: CHO-K1 GR-EFC translocation, beta-gal luminescence, 2 h
Sequence of Glucocorticoid receptor (Homo sapiens) (P04150 whole entry, looked up, the tested form may be a part): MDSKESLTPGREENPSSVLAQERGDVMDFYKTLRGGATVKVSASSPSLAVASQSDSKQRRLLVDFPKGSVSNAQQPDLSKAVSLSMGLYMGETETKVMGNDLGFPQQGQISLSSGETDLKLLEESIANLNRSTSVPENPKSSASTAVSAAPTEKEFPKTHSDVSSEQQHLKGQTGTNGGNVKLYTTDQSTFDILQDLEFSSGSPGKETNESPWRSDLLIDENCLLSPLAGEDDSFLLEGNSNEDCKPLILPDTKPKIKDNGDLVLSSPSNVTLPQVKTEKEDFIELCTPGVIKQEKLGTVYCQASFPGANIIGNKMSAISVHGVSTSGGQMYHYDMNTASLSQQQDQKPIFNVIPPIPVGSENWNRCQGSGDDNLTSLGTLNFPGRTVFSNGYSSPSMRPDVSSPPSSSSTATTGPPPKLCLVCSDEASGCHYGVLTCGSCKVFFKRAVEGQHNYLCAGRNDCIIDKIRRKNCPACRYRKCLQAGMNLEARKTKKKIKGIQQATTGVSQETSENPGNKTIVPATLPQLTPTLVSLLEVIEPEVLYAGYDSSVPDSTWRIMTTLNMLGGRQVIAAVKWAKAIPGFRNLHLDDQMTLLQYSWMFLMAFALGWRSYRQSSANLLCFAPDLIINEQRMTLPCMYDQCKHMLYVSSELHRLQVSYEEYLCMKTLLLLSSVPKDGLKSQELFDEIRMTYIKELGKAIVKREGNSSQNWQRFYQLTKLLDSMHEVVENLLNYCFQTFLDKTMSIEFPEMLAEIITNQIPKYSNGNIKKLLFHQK
Method in brief: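 CHO-K1 cells expressing nuclear EA and GR-ED fragments of b-gal; compounds titrated up to 46 uM final, 2 h at 37 C. GR nuclear translocation read as complemented b-gal luminescence after 1 h RT detection.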

[5] = target: Mitogen-activated protein kinase 10 (Mus musculus) (UniProt Q61831); experiment: JNK3 AlphaScreen Assay (AID 530); details: JNK3 lysate, c-Jun phosphorylation; series mostly up to 57.1 µM;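 also: kinase came from lysate of stimulated human HepG2 cells; signal reports phosphorylation of biotinylated GST-cJun 1-79 at Ser73 with 10 µM ATP; % is scaled to controls: 0 for no effect and ±100 for the full control effect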
Method in brief: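 Pre-activated (IL-1β/TNFα) JNK3 in HepG2 lysates phosphorylates biotin-GST-cJun(1-79), 10 uM ATP; anti-phospho-cJun(Ser73) AlphaScreen read at room temperature, pH 7.6 Tris buffer. Compounds pre-incubated 15 min as titrations.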

[6] = target: 3',5'-cyclic-AMP phosphodiesterase 4B (Homo sapiens) (UniProt Q07343); experiment: qHTS Assay for Inhibitors of PDE-IV (AID 607; active = well fitted activation curve with a large enough effect in the main read-out, with a control signal flat, not every such curve was filed as active; also: % of control where 0% means no effect); details: HEK293 ACTOne CNG channel cells, membrane potential fluorescence; series mostly up to 22.9 µM
Sequence of 3',5'-cyclic-AMP phosphodiesterase 4B (Homo sapiens) (Q07343 whole entry, looked up): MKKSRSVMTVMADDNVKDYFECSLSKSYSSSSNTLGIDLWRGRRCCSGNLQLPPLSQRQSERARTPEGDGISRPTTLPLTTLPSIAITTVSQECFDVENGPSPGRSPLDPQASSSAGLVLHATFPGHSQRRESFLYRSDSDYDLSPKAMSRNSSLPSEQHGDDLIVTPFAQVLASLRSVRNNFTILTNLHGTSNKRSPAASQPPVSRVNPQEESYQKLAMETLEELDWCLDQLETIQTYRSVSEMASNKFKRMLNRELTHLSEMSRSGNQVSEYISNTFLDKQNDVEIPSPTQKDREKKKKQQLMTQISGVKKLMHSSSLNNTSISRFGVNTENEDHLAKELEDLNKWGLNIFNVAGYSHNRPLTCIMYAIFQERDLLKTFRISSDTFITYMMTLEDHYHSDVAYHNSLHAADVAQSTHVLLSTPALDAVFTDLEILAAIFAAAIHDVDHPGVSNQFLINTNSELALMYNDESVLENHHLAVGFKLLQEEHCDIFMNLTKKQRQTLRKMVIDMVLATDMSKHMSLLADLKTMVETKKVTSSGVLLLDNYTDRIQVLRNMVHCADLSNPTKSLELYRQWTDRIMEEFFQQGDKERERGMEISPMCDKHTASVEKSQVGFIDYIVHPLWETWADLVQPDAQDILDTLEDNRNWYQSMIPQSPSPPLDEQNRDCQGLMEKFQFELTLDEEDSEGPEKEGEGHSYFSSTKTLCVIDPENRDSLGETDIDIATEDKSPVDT
Method in brief: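 ACTOne HEK293 cells carry a modified cAMP-gated CNG channel and express endogenous PDE4; plated 1000 cells/well, compounds up to 22.9 uM final. Membrane-potential dye fluorescence (ex 535/em 590) was read; parental cells received 10 uM forskolin + 100 uM RO 20-1724.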

[7] = qHTS Assay for Lipid Storage Modulators (AID 1519; calls by dose curve); details: Drosophila S3 cells, BODIPY lipid droplet/cell ratio, laser cytometry, cells loaded with oleic acid; for activity change, negative = inhibition: at 57.5 µM (top of the series)
Method in brief: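 Cells seeded at 5,000 per well were treated with compounds over a concentration series and loaded with oleic acid (400 uM, as added). Lipid droplet fluorescence (488 nm excitation, 500-530 nm channel) was read by laser-scanning cytometry and normalized to 20 uM Triacsin C.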

[8] = Primary qHTS for small molecule stabilizers of the endoplasmic reticulum resident proteome: Secreted ER Calcium Modulated Protein (SERCaMP) assay (AID 1508630; active = well fitted curve in the direction sought with a large enough effect; an effect the other way counts as inactive or inconclusive; also: % is scaled to controls: 0 for no effect and ±100 for the full control effect); details: SH-SY5Y GLuc-SERCaMP (Gaussia luciferase released on ER calcium loss) secretion, thapsigargin, luminescence; series mostly up to 38.4 µM
Method in brief: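 GLuc-SERCaMP-expressing SH-SY5Y cells, pretreated 16 h with compound, are challenged with thapsigargin to empty ER calcium stores; after 4 h, coelenterazine is added directly to the medium and luminescence is imaged.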

[9] = target: Cytochrome P450 1A2 (Homo sapiens) (UniProt P05177); experiment: p450-cyp1a2 (AID 410; calls by dose curve; also: potency is read from the fitted curve at half-maximal effect); details: recombinant CYP1A2, luciferin-ME demethylation, luminescence; series mostly up to 57 µM
Sequence of Cytochrome P450 1A2 (Homo sapiens) (P05177 whole entry, looked up): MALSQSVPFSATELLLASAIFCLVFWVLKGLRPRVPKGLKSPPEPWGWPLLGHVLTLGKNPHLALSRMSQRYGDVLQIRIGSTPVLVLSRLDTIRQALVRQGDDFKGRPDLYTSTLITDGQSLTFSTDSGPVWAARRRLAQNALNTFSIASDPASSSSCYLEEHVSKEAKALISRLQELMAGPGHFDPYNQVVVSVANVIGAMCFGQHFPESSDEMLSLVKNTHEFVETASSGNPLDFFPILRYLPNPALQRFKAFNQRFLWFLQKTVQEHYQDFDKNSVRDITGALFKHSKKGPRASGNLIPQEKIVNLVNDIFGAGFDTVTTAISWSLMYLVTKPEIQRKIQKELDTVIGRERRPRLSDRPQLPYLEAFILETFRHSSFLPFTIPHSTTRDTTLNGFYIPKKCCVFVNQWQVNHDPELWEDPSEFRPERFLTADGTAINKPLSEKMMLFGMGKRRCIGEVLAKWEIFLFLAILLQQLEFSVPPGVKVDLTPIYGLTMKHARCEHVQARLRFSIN
Method in brief: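 Luminescent readout of luciferin formed from Luciferin-ME by human CYP1A2; data normalized against complete inhibition by 57 uM furafylline. Enzyme 20nM, substrate 100uM at Km, 100mM KPO4 buffer, 60 min reaction at room temperature.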

[10] = NFAT Signaling Pathway (AID 444); details: Jurkat NFAT-bla M1, carbachol, beta-lactamase ratio, 5 h; at 7.69 µM (top of the series) unless noted
Method in brief: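 Jurkat cells with NFAT-driven β-lactamase reporter and co-expressed M1 receptor, stimulated with carbachol (final 1 uM, ~EC50), compound titration, 5 h at 37 °C. CCF4 loaded 1 h at RT; 460/530 nm ratio gave %activity and AC50.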

[11] = target: Cytochrome P450 3A4 (Homo sapiens) (UniProt P08684); experiment: qHTS Assay for Activators of Cytochrome P450 3A4 (AID 885; active = well fitted curve in the direction sought with a large enough effect; an effect the other way counts as inactive or inconclusive; also: nearly all actives have a fitted effect of over 65% in size); details: recombinant CYP3A4, Luciferin-PPXE luminescence, 60 min; series mostly up to 57.1 µM
Sequence of Cytochrome P450 3A4 (Homo sapiens) (P08684 whole entry, looked up): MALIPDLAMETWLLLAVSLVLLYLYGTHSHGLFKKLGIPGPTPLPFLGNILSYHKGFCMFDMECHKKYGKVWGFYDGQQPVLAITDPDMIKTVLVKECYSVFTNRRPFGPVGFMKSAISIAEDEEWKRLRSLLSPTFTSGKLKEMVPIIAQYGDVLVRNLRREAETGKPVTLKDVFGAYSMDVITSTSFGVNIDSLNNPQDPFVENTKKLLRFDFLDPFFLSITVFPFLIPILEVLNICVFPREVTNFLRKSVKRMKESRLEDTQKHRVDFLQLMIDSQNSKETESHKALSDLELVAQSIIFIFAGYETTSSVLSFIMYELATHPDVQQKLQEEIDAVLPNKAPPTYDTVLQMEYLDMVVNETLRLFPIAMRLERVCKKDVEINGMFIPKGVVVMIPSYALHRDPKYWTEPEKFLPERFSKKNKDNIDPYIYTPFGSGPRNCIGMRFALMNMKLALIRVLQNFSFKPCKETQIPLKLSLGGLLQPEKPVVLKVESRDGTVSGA
Method in brief: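 20nM CYP3A4 + 25uM Luciferin-PPXE (=KM), 200mM KPO4; cpd 10 min RT; NADPH regen, 60 min RT; stop w/ detection buffer, 20 min; luminescence. Normalized to 57 uM ketoconazole.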

[12] = Confirmation and Secondary Assay for Modulators of Hemoglobin Beta Chain Splicing at IVS2 654 locus (AID 910; active = well fitted curve in the direction sought with a large enough effect; an effect the other way counts as inactive or inconclusive;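 also: HeLa cells stably carrying EGFP split by mutant beta-globin IVS2-654 intron; % of control where 0% means no effect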); details: HeLa EGFP-654 splicing reporter, GFP fluorescence, 48 h; series mostly up to 38.3 µM
Method in brief: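 HeLa cells stably expressing EGFP interrupted by β-globin IVS2-654 intron, seeded overnight in Opti-MEM/2% FCS, then treated 2 days at 37 °C. Restored splicing read as total peak GFP intensity per well by laser scanning cytometry (488 nm excitation, 500–520 nm emission); 500 nM antisense PNA as control.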

[13] = Confirmation and Secondary Assay for Modulators of Hemoglobin Beta Chain Splicing at IVS2 705 locus (AID 930; active = well fitted curve in the direction sought with a large enough effect; an effect the other way counts as inactive or inconclusive;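 also: HeLa cells stably expressing the EGFP-705 splicing reporter; GFP fluorescence per well restored by corrected splicing of the IVS2-705 intron in EGFP; % of control where 0% means no effect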); details: HeLa EGFP-705 splicing reporter, GFP fluorescence, 48 h; series mostly up to 38.3 µM
Method in brief: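 HeLa EGFP-705 reporter; 500 cells/well, o/n 37C 5% CO2; cpd 2 d; 488 ex/500-520 em laser scan; total peak GFP intensity/well. Ref: 500 nM […] antisense PNA.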

[14] = target: Ubiquitin carboxyl-terminal hydrolase 1 (Homo sapiens) (UniProt O94782); experiment: Inhibitors of USP1/UAF1: Pilot qHTS (AID 504865; active = well fitted curve in the direction sought with a large enough effect; an effect the other way counts as inactive or inconclusive;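 also: rhodamine fluorescence freed from ubiquitin-rhodamine substrate followed over time; top concentration of the series differs between compounds; % is scaled to controls: 0 for no effect and ±100 for the full control effect; nearly all actives have a fitted effect of over 35% in size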); details: purified USP1/UAF1, Ub-rhodamine cleavage fluorescence; series mostly up to 54.9 µM
Sequence of Ubiquitin carboxyl-terminal hydrolase 1 (Homo sapiens) (O94782 whole entry, looked up): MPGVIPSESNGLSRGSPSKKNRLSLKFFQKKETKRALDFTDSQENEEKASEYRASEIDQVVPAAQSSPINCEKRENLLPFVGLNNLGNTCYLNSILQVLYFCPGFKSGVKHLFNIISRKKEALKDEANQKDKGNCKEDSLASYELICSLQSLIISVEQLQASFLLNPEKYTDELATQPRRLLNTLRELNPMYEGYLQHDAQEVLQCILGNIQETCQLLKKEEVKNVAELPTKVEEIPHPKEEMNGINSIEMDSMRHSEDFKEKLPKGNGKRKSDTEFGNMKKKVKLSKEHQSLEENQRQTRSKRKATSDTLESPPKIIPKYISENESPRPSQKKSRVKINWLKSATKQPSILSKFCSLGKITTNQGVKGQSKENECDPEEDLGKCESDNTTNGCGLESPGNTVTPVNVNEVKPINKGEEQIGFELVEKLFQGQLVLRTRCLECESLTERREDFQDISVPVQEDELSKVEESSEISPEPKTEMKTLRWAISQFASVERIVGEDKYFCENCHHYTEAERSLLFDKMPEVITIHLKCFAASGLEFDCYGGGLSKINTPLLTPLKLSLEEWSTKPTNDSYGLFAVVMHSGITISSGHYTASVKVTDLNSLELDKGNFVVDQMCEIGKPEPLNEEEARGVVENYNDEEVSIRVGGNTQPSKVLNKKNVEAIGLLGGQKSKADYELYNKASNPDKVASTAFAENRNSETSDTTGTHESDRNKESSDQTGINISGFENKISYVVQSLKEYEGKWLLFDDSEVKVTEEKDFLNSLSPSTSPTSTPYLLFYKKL
Method in brief: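 Deubiquitinase activity followed as kinetic rhodamine fluorescence release from 150 nM Ub-Rho. 1 nM USP1/UAF1 with compound, after 15 min room-temperature preincubation, in HEPES pH 7.8 buffer containing TCEP, EDTA, BSA and Tween-20.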

[15] = qHTS Assay for Identification of Small Molecule Agonists for Hypoxia Response Element Signaling Pathway (AID 914; active = well fitted activation curve with a large enough effect in the signal ratio, with a control signal flat, not every such curve was filed as active; the % refers to the signal ratio; also: potency is read from the fitted curve at half-maximal effect); details: ME-180 (cervical carcinoma) HRE-bla reporter, beta-lactamase ratio, CoCl2, 17 h; activation: stronger effect = higher value
Method in brief: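 Read-out: CCF4 FRET ratio of 460nm to 530nm emission (excitation 405nm) after 2.5 hours at room temperature, taken from HRE-bla ME-180 cells that had been exposed to compound and EC50 CoCl2 for 17 hours.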

[16] = measured here: cell count channel max response
[17] = measured here: lipid channel max response

Row | Structure (SMILES) | Potency [1] | activity change, negative = inhibition [2] | activity, negative = inhibition [3] | Potency [4] | Potency [5] | Potency [6] | activity change, negative = inhibition [7] | max response [7, 16] [%] | max response [7, 17] [%] | outcome [8] | Potency [9] | activity change, negative = inhibition [10] | Potency [11] | Potency [12] | outcome [13] | Potency [14] | Potency [15]
1 | COc1ccc(C(=O)N2CCC3(CCCN(c4ccccc4)C3)CC2)cc1 | > 11.4 µM (inactive) | -1.35% (inactive) | -0.767% (inactive) | > 46 µM (inactive) | inactive | inactive | -17.3% (inactive) | 1.98 | -15 | inactive |  |  |  |  |  |  | 
2 | O=C(c1ccncc1)N1CCC2(CCCN(c3ccncc3)C2)CC1 | > 11.4 µM (inactive) | -3.65% (inactive) | -4.53% (inactive) | > 46 µM (inactive) | inactive | inactive | 0.736% (inactive) | -10.7 | -8.67 | inactive |  |  |  |  |  |  | 
3 | COc1ccc(C(=O)N2CCC3(CC2)CN(CC(C)C)C3)cc1 | > 11.4 µM (inactive) | 1.62% (inactive) | 6.78% (inactive) | > 46 µM (inactive) | inactive | inactive | 3.28% (inactive) | 16.1 | 21.1 | inactive |  |  |  |  |  |  | 
4 | COCC(=O)N1CCC2(CCCN(Cc3ccc(C#N)cc3)C2)CC1 | > 11.4 µM (inactive) | 12.6% (inactive) | 1.68% (inactive) | > 46 µM (inactive) | inactive | inactive | 4.66% (inactive) | -1.66 | 3.44 | inactive |  |  |  |  |  |  | 
5 | COC(=O)N1CCC2(CCN(Cc3ccc(C#N)cc3)CC2)CC1 | > 11.4 µM (inactive) | -12.5% (inactive) | 21.3% (inactive) | > 46 µM (inactive) | inactive | inactive | 6.51% (inactive) | 5.74 | 14.3 | inactive |  |  |  |  |  |  | 
6 | CN(C)C(=O)c1ccc(-c2nc(NCc3ccccc3)c3ccccc3n2)cc1 | > 11.4 µM (inactive) |  | -21.7% (inactive) | > 46 µM (inactive) | inactive |  | 10.9% (inactive) | 6.91 | 16.5 | inactive | 15.8 µM (active) | 16% (inactive) | inactive | inactive | inactive | inactive | 
7 | N#Cc1ccc(CN2CC3(CCN(C(=O)c4cnccn4)CC3)C2)cc1 | > 11.4 µM (inactive) | -10.3% (inactive) | 11.6% (inactive) | > 46 µM (inactive) | inactive | inactive | 3.16% (inactive) | 15 | 20.2 | inactive |  |  |  |  |  |  | 3.16 µM (active)
